Screening results deposited in PubChem by National Center for Advancing Translational Sciences (NCATS).
The list is not random: actives were taken first. Their share in the collection is about 1.7%.
RGS4 inhibitor – inhibitors of human regulator of G protein signaling 4. P49798. Transcreener GDP fluorescence polarization, RGS4-accelerated GTP hydrolysis. Potency, µM (doses to about 114 µM), hits mostly inhibitors. hit rate 0.039% among 390,000. AID 504845; further: nearly all actives have a fitted effect of over 75% in size
Target sequence (P49798 whole entry, looked up): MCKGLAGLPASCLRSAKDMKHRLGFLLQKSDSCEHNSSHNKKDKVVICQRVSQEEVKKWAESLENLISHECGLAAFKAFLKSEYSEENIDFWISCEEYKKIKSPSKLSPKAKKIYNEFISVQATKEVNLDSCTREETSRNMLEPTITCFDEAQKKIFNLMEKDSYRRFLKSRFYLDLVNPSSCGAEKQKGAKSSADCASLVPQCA
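MLSMR compounds (23 nl, pin-transferred) preincubated 10 min at room temperature with a 500nM (2x) first reagent, then RGS4 at 900nM (2x) plus Transcreener GDP mix added; fluorescence polarization (620/688 nm) read before and after 90 min at 30 °C.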
GLP-1R inv ag – acts as inverse agonist at human GLP-1 receptor; hit rate 1.6% among 410,000; HEK293 GLP-1R CRE-luciferase, luminescence, 24 h; GLP-1R form is constitutively active; AID 624417; Potency, µM (doses to about 38.3 µM), usual class: inhibitors; further: nearly all actives have a fitted effect of over 55% in size
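Using stably transfected HEK293 (constitutively active GLP-1R, cAMP-luciferase reporter), compounds were incubated 24 hr and luciferase measured by luminescence.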
GLP1R cytotox – cytotoxicity counter-screen for GLP-1 receptor inverse agonists | Potency, µM (highest dose often 38.3 µM), hits mostly inhibitors | AID 624418 | hit rate 0.13% among 410,000 | HEK293 cAMP-luciferase reporter cells, luminescence, 24 h;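 further: loss of luciferase light is scored as toxicity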
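Luminescence readout: signal drop marks cytotoxicity. Plated cells grew 12 h at 37 °C, 5% CO2, received 23 nL compound for 24 h, then got luciferase reagent, read after 12 min at RT.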
GLP-1R agonist – GLP-1 receptor (human) agonism | P43220 | AID 624172 | hit rate 0.007% among 380,000 | HEK293 GLP-1R CRE-luciferase, luminescence, 4-6 h; cells express a hypersensitive GLP-1R form | Potency, µM (doses to about 45.6 µM), most hits filed as activators
PTHR1 agonist – PTHR1 (human) receptor agonism; HEK293 GP2 PTHR1 cells, GloSensor cAMP luminescence, 1 h; Potency, µM (titrated, usually from 115 µM), usual class: activators; hit rate 0.075% among 410,000; AID 743266; further: nearly all actives have a fitted effect of over 55% in size
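HEK-293-derived GP2 cells expressing PTHR1 and a GloSensor cAMP reporter, 3,000/well, plated overnight, given luciferin plus IBMX (each 0.5 mM as added) for 1 h at 37 °C, then compound for 1 h at 37 °C. Luminescence was read after 15 min at room temperature.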
Each line names hits and unclear results; the compound was inactive in the other large screens. The call rests on the fitted dose curve; in most records, active means well fitted curve in the direction sought with a large enough effect; inconclusive means small, poorly fitted or top-dose-only effect, or another doubt; inactive means no such curve, though single readings can be large; an effect the other way counts as inactive or inconclusive.

Cc1nn(C(C)(C)C)c(OC(=O)c2ccc3c(c2)OCO3)c1S(=O)(=O)c1ccccc1	GLP-1R inv ag 10µM
CCOP(=O)(OCC)C(NC(=O)Nc1cccc(Cl)c1)c1ccccc1 (stereo not given)	GLP-1R inv ag 7.9µM
CC(C)c1ccc(/C=C2\SC(=S)N(CCC(=O)NCCCn3ccnc3)C2=O)cc1	GLP-1R inv ag 2.51µM, GLP1R cytotox inconclusive, PTHR1 agonist inconclusive
COc1ccc(CCc2ccc3ccccc3n2)cc1	GLP-1R inv ag 10µM
COc1cccc(CN(C)C(=O)c2ccccc2Sc2ccccc2C#N)c1OC	GLP-1R inv ag 8.9µM
COc1cccc(C2c3[nH]c4ccccc4c3CCN2Cc2cccn2-c2ncccn2)c1 (stereo not given)	GLP-1R inv ag inconclusive
CCCOc1ccc(CCc2n[nH]c(=S)n2Cc2ccccc2)cc1	GLP-1R inv ag 8.9µM
CCOC(=O)C1CCCN(C(=O)c2ccc3[nH]c4c(c3c2)CC(C)CC4)C1 (stereo not given)	none
CSCC[C@H](NC(=O)[C@@H](Cc1ccc(O[S+](=O)([O-])O)cc1)NC(=O)[C@H](N)CC(=O)O)C(=O)NCC(=O)N[C@@H](Cc1c[nH]c2ccccc12)C(=O)N[C@H](CCSC)C(=O)N[C@H](CC(=O)O)C(=O)N[C@@H](Cc1ccccc1)C(N)=O	none (no result: RGS4 inhibitor, GLP-1R inv ag, GLP1R cytotox, PTHR1 agonist)
COc1ccc(NC(=O)CN2C(=O)CCc3cc(S(=O)(=O)N4CCOCC4)ccc32)cc1Cl	none (no result: GLP-1R agonist)
COc1ccc(N(Cc2cccs2)C(=O)COc2ccc([N+](=O)[O-])cc2)cc1	GLP-1R inv ag inconclusive (no result: GLP-1R agonist)
Cc1nc2c(-c3ccc(F)cc3)c(C)nn2c(C)c1CCC(=O)NCc1cccc(Cl)c1	none
COCCNC(=O)C(c1ccco1)N(C(=O)Cn1nnc2ccccc21)c1ccccc1C (stereo not given)	GLP-1R inv ag inconclusive
CCCCN1CC(COCc2ccccc2)Oc2cccc(Oc3ccc(C)cc3)c2S1(=O)=O (stereo not given)	GLP-1R inv ag 7.94µM
O=C(CSc1nnc(-c2ccco2)n1Cc1ccccc1)OC1CCCCC1	GLP-1R inv ag 10µM
O=C(CSc1cccc2cccnc12)N1CCCC1	GLP-1R inv ag 0.5µM, GLP1R cytotox 0.71µM
CC1CCN(S(=O)(=O)N2CCCC(C(=O)NCc3ccccc3Cl)C2)CC1 (stereo not given)	GLP-1R inv ag 7.1µM
Cn1nnnc1SCCNCc1ccccc1OCc1ccccc1Cl	GLP-1R inv ag inconclusive, GLP1R cytotox inconclusive
C=C(C1=CCN(S(=O)C(C)(C)C)[C@H]1CCO)c1ccccc1 (stereo not given in full)	GLP-1R inv ag 11µM
COc1cccc(C(=O)Nn2c(-c3cccs3)nc3ccccc3c2=O)c1OC	none
COc1cccc(C(=O)Nc2c(C(=O)N3CCN(c4ccc(F)cc4)CC3)oc3ccccc23)c1	GLP-1R inv ag inconclusive
CCCCOc1ccccc1Cn1c(=O)oc2ccccc21	GLP-1R inv ag 5.6µM
O=C(NC(=O)N1CCCc2ccccc21)c1ccccc1	none
CCOc1cc(CNC(=O)Cn2c(-c3cccs3)cc3cc(F)ccc32)ccc1OC	none (no result: GLP-1R agonist)
COc1cc(C(=O)NNC(=O)c2cc(-c3ccccc3)n[nH]2)cc(OC)c1C	GLP-1R inv ag inconclusive
CC(C)(C)c1ccc(C(=O)Nc2nnc(SCC(=O)NCC3CCCO3)s2)cc1 (stereo not given)	GLP-1R inv ag inconclusive
NC(=S)N/N=C1\CC(c2ccc3c(c2)OCCCO3)Oc2ccc(F)cc21 (stereo not given)	GLP-1R inv ag 13µM, GLP1R cytotox inconclusive
CCCCCC1CCC(c2n[nH]c(=S)n2C)CC1 (stereo not given)	GLP-1R inv ag inconclusive, GLP1R cytotox 3.2µM
CCc1nc2ccccc2c(=O)n1/N=C/c1ccc(OC)cc1	none
CCCC(=O)Nc1ccc(C(=O)Nc2cc(C(F)(F)F)ccc2Cl)cc1	GLP-1R inv ag 6.3µM, GLP1R cytotox inconclusive
CCC1CN(C(=O)Nc2cccc3c2CCCC3)c2cc(Cl)ccc2O1 (stereo not given)	GLP-1R inv ag 10µM (no result: GLP-1R agonist)
CCCSc1nc(N2CCOCC2)c2c(c1C#N)CC(C)(C)SC2	GLP-1R inv ag 10µM
Cn1nnnc1SCCNCc1cc(Br)ccc1OCc1ccccc1Cl	GLP-1R inv ag 10µM
